An excerpt weighted towards active compounds, which were near 3.8% of everything screened.
HSF1 activator = increases HSF-1 driven luciferase reporter signal. activation, % at 9 µM. NIH3T3-HGL HSF-1 luciferase reporter, MG132, 8 h; 100% = twice DMSO control signal. hit rate 1.7% among 300,000;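 active = mean replicate activation of at least 50% with a set share of replicates each reaching 50%; inconclusive = only one of those two conditions met; inactive = mean below 50% and too few replicates reaching it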;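 also: 0% = median of the neutral control wells and 100% = twice that signal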
Wnt bcat act = activators of Wnt/beta-catenin signaling | Wnt/beta-catenin reporter cell assay, activator, plate reader | activation, % at 9.35 µM | hit rate 1.2% among 300,000 | AID 743398; in the data active = activation above about 30%, passing the limit was not always enough; inconclusive = no clear call, values can overlap the other calls;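 also: 0% = neutral control wells and 100% = positive control wells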
HSF1 inh = HSF1 inhibition; AID 2098; NIH3T3-HGL HSE-luciferase, MG132-induced, luminescence 8 h; hits give low values; activity change, negative = inhibition, % at 7.5 µM (by protocol); hit rate 0.77% among 300,000;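 active = more than half of replicate wells show activity change below -50%, luminescence cut by over half; inconclusive = some wells, but at most half, below -50%; inactive = no replicate well below -50%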;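 also: luciferase reports HSF-1 transcriptional activity via heat shock element; 0% = median of DMSO wells and -100% = zero luminescence signal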
esBAF inh = inhibitors of esBAF chromatin remodeling in mouse ES cells | hit rate 2% among 350,000 | reporter increase, % at 12.5 µM | Bmi1-luciferase knock-in reporter, 24 h; 100% = twice the neutral-well signal; in the data active = activation above about 40%; inconclusive = no clear call, values can overlap the other calls;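 also: 0% = median of the plate's neutral control wells and 100% = double that signal; a rise in the Bmi1 reporter signal indicates esBAF inhibition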
MITF act = increases MITF-driven TRPM1 promoter luciferase signal; SK-MEL-5 TRPM1-promoter luciferase, 24 h; % of positive control, neutral wells = 0; activation, % at 12.5 µM; hit rate 0.75% among 300,000;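 active = mean activation of at least 80% with every replicate also reaching 80%; inconclusive = mean reaches 80% but some replicate falls short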;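 also: 0% = neutral control wells and 100% = parthenolide positive control wells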
* = called active by the depositor; ? = inconclusive; nt = not tested or not shown.

SMILES	HSF1 activator	Wnt bcat act	HSF1 inh	esBAF inh	MITF act
O=c1cc(-c2ccccc2)[nH]c2nc3ccccc3n12	47	47*	23	-7	16
OCC1OC(n2ccc3c(SCc4ccccc4)ncnc32)C(O)C1O (configuration not stated)	nt	32*	nt	88*	55
CCCNC(=O)c1ccc2c(=O)c(O)c(-c3cccc(Br)c3)[nH]c2c1	-61	-4	-52*	-33	-28
Cc1cccc(CN(C)C[C@H]2OCc3cn(nn3)CCCC(=O)N([C@H](C)CO)C[C@@H]2C)c1	nt	nt	nt	2	nt
C=CCSc1n[nH]c(-c2ccc(OCCCC)cc2)n1	66*	-2	35	48*	67
CC(C)N(Cc1nc(-c2ccccc2)no1)C(=O)CN(C)S(=O)(=O)c1ccc(Br)cc1	3	nt	-3	8	5
CCC(=O)Nc1cccc(NC(=S)NC(=O)c2cccs2)c1	79*	nt	64	nt	86*
COc1ccc(NC(=O)N(C)C[C@@H]2Oc3ccc(NC(=O)CCCCCC(=O)Nc4ccccc4N)cc3CC(=O)N([C@@H](C)CO)C[C@H]2C)cc1	nt	nt	nt	4	nt
CNC(=O)c1c(Br)cnn1-c1ccc(C)cc1	?	18	32	84*	44
CCCC(=O)Nc1ccc2c(c1)C(=O)N(C)[C@H]1CC[C@H](CC(=O)NCC(F)(F)F)O[C@@H]1CO2	nt	nt	nt	3	nt
O=C(NCCc1ccccc1)c1ccc(-n2cnnn2)cc1	8	7	9	48*	39
COc1cccc(C(=O)Nc2ccc3c(c2)C(=O)N(C)C[C@H](OC)[C@@H](C)CN(CC2CC2)[C@@H](C)CO3)c1	nt	nt	nt	5	nt
COc1ccc(CN(C(=O)c2cc3ccccc3oc2=O)C2CCCC2)cc1	10	2	10	nt	-1
C[C@@H]1CN([C@@H](C)CO)C(=O)c2cc(-c3ccc(F)cc3)cnc2O[C@@H]1CN(C)C(=O)NC1CCCC1	nt	nt	nt	1	nt
CSc1nc2sc3c(c2c(=O)n1C)CCCC3	11	nt	4	45*	54
CC1CCCN(C(=O)CSc2nnc(-c3ccc(O)cc3)o2)C1 (configuration not stated)	-65	11	-57*	8	11
CC(C)(Oc1ccc(Cl)cc1)C(=O)Nc1ccc2oc(-c3ccncc3)nc2c1	110*	nt	54	17	-5
O=C(OCc1ccc(Cl)c(Cl)c1)c1ccc[nH]1	38	12	26	50*	56
C[C@H]1CN([C@@H](C)CO)C(=O)c2cccc(NC(=O)Nc3ccc4c(c3)OCO4)c2O[C@@H]1CN(C)S(=O)(=O)c1cn(C)cn1	nt	nt	nt	-7	nt
Cc1ccc(SCC(=O)NCCc2ccccc2)cc1	16	0	12	13	4
C[C@@H]1CN([C@@H](C)CO)C(=O)Cc2cc(NC(=O)C3CCCCC3)ccc2O[C@H]1CN(C)S(C)(=O)=O	nt	nt	nt	0	nt
Cc1ccc(S(=O)(=O)N(C)C[C@H]2Oc3ccc(NC(=O)Nc4ccc5c(c4)OCO5)cc3CC(=O)N([C@H](C)CO)C[C@H]2C)cc1	nt	nt	nt	0	nt
OC(c1ccc(F)c(F)c1)c1nc(-c2cnc3ccccc3c2)cs1 (configuration not stated)	nt	21	nt	51*	nt
O=C(Nc1cccc(-c2ccc(N3CCOCC3)nn2)c1)c1ccc(Cl)cc1	25	-2	10	35	84*
CCOC(=O)c1cc(-c2ccccc2)sc1NC(=O)c1ccc(OC)cc1	-4	nt	-6	nt	nt
SMILES	HSF1 activator	Wnt bcat act	HSF1 inh	esBAF inh	MITF act
COc1ccc(NC(=S)NC(=O)c2ccccc2)cn1	30	19	17	nt	74
COc1ccc(CN(C)C[C@@H]2Oc3ccc(NC(=O)Nc4ccccc4)cc3CC(=O)N([C@H](C)CO)C[C@@H]2C)cc1	nt	nt	nt	-7	nt
O=C(Nc1cccnc1Cl)c1cc(-c2ccco2)on1	27	59*	13	46*	nt
Cn1c(C(=O)NCC2CCCO2)cc2oc3ccccc3c21 (configuration not stated)	49	nt	27	76*	61
Cc1nc2sc(C(=O)c3ccccc3)c(N)c2c(C)c1C	-4	7	0	nt	6
CCCC#Cc1cnc2c(c1)C(=O)N([C@@H](C)CO)C[C@H](C)[C@H](CN(C)C(=O)NCCC)O2	nt	nt	nt	-2	nt
COc1ccc(-c2c(C)nn(-c3ccccc3)c2N)cc1OC	9	nt	12	0	2
O=C(c1cccs1)N1CCN(C(=O)c2cn(-c3ccccc3)nc2-c2ccccc2)CC1	nt	12	nt	54*	25
O=C(CN1CCN(Cc2ccccc2)CC1)N/N=C\C=C/c1ccco1	-76	nt	-69*	nt	-4
CC1CC(C)CN(c2ncnc3c2cnn3-c2ccc(Cl)cc2)C1 (configuration not stated)	-54	-2	-52*	-6	19
O=C(Nc1ccc(F)cc1)N1C[C@H]2[C@@H](c3ccccc31)[C@@H](CO)N2C(=O)Cc1ccccc1	nt	nt	nt	9	nt
C[C@H](CO)N1C[C@H](C)[C@@H](CN(C)C(=O)c2ccccc2)OCCCC[C@H](C)Oc2ccc(NC(=O)CCCN(C)C)cc2C1=O	nt	nt	nt	6	nt
COC(=O)C[C@@H]1CC[C@@H]2[C@@H](COc3ccc(NC(=O)c4cnccn4)cc3C(=O)N2C)O1	nt	nt	nt	-4	nt
O=C(Nc1ccccc1)Nc1ccc2c(c1)CCC2	21	1	11	49*	73
O=C(C[C@H]1C=C[C@@H](NC(=O)CC2CC2)[C@H](CO)O1)NCC(F)(F)F	nt	nt	nt	-3	nt
COc1cccc(NC(=S)Nc2cc(C)cc(C)n2)c1	56*	54*	21	?	nt
Cc1cccc(C)c1NC(=O)N1CCN(c2nc3ccccc3s2)CC1	5	2	-4	48*	-8
Cc1ccc(-c2nc3ccc(Br)cn3c2Cc2cccc(F)c2)cc1	nt	-2	nt	51*	nt
O=C(Nc1cccc(Cl)c1)c1ccc2sc([C@@H]3O[C@H](CO)[C@H](O)[C@H](O)[C@H]3O)nc2c1	nt	nt	nt	4	nt
Cc1noc(C)c1NC(=O)Nc1cccc2c1O[C@@H](CN(C)C(=O)Nc1ccc3c(c1)OCO3)[C@@H](C)CN([C@@H](C)CO)C2=O	nt	nt	nt	2	nt
CCOC(CCNC(=O)c1cn(C)c(=O)c2c1c1ccccc1n2C)OCC	-2	2	-3	11	6
N/C(=N\c1nc2ccccc2o1)NC(=O)c1ccccc1	26	nt	21	nt	54
Cc1ccc(C)c(NC(=O)C2CC(O)CN2C(=O)OCc2ccccc2)c1 (configuration not stated)	-22	nt	-5	4	5
CCNC(=O)[C@H]1[C@H](CO)[C@H]2Cn3c(ccc(-c4ccccc4F)c3=O)[C@H]2N1C(=O)CC	nt	nt	nt	7	nt
COCc1nnc(NC(=O)c2sc3ccccc3c2Cl)s1	20	?	11	51*	nt
O=C(O)c1ccc(-c2noc(-c3cccc(Cl)c3)n2)cc1	nt	17	nt	63*	87*
COc1ccc(C(=O)OCCc2cc3ccccc3c(=O)o2)cc1	nt	-2	nt	19	60
C[C@@H]1CN([C@H](C)CO)C(=O)Cc2cc(NC(=O)Nc3ccc(F)cc3)ccc2O[C@H]1CN(C)C	nt	nt	nt	2	nt
COc1ccccc1C(=O)Nc1cc(Cl)ccc1O	65*	1	19	10	-9
COc1ccc(Cc2c(-c3cccc(Cl)c3)nc3ccc(C)cn23)c(C)c1	nt	18	nt	56*	nt
